Data from PubChem BioAssay.
Several values for one entry are separate records, joined by “and”; a condition that tells them apart may be missing. Identical values can stand only once. Activity calls are given as the source filed them.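 How the source made its calls, unless noted: active means thallium flux through the channel raised or lowered by more than 3 SD from vehicle-only wells, actives on both sides; inactive means the rest.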

What was measured:
[1] = stimulators of nuclear beta-catenin in C2C12, primary screen, imaging, WNT3A-conditioned medium, mouse C2C12, NPC library (AID 1117326; in the data active means nuclear beta-catenin stimulation mostly above about 4.2%, no sharp cut-off; inactive means mostly below about 10%); details: stronger effect = higher value
[2] = stimulators of insulin release from INS-1E, primary screen, cell-based, 5 mM glucose, NPC library (AID 1117329;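 active means compound raises insulin release from rat beta cells at 5 mM glucose, no numeric limit stated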); details: rat INS-1E insulin secretion, at 10 µM, stronger effect = higher value
[3] = growth inhibition of GSK3B-pretreated HCT116 cells – cell-based, CellTiter-Glo, 0.2 to 20 µM (AID 1117336;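 active means compounds lowering colon cancer cell viability after pretreatment blocking the GSK3B kinase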); details: HCT116 viability after GSK3B inhibitor, at 20 µM, stronger effect = higher value
[4] = inhibition of endothelial tube formation, primary screen, imaging, VEGF stimulated, CD31 staining, tube area, NPC library (AID 1117340;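 active means compound that reduces growth-factor-driven endothelial tube area in a mixed cell culture, no cutoff stated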); details: VEGF-stimulated ADSC/ECFC co-culture, at 10 µM, stronger effect = higher value
[5] = glucagon-like peptide 1 release enhancers, primary assay, NCI-H716 cell line, NPC library (AID 1117341;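 active means compound raises GLP1 secretion from the human gut endocrine cells, with no numeric limit stated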); details: NCI-H716 cells, at 10 µM, stronger effect = higher value
[6] = HCT116 colon cancer cell growth inhibition, primary screen, CellTiter-Glo luminescence, NPC library (AID 1117342;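 active means compounds that lower survival of HCT116 colon cancer cells in the luminescence readout, no numeric limit stated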); details: at 20 µM (top of the series)
[7] = CellTiter-Glo luminescent readout of SW480 viability loss, NPC library primary (AID 1117343;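 active means compounds that lower viability of the colon cancer cells in the luminescence readout, with no numeric limit stated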); details: CellTiter-Glo luminescence; at 20 µM (top of the series)
[8] = decreased DLD-1 cellular survival, CellTiter-Glo luminescent readout, NPC compound collection, primary HTS (AID 1117346;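 active means compounds that lower survival of DLD-1 colon cancer cells in the luminescence readout, no cutoff given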); details: DLD-1 viability, CellTiter-Glo luminescence; at 20 µM (top of the series)
[9] = biological target: 6-phosphogluconate dehydrogenase, decarboxylating (Homo sapiens) (UniProt P52209); test: 6PGD enzyme inhibitors, primary screen, biochemical, human, recombinant enzyme, NADPH absorbance (AID 1159550;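 active means at least 20% inhibition of 6-phosphogluconate dehydrogenase activity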); details: recombinant 6PGD, NADPH absorbance 341 nm; at 10 µM; stronger effect = higher value
[10] = modulation of C. elegans fzo-1 (AID 1259413; call rule not given here;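 further: fzo-1 mutant C. elegans worms in liquid wells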); details: C. elegans fzo-1 modulator screen, mean read-out; stronger effect = higher value
[11] = differential killing of epithelial or mesenchymal cells, primary screen, imaging, PC-3E GFP, TEM4-18 mCherry, co-culture (AID 1345086;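 active means compounds killing one labelled cell type while sparing the other, by normalised counts and ratio limits, not self-fluorescent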;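 on all read-outs here: cells exposed to compound for 72 h before imaging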;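 on red/green cell ratio (normalised): normalised mesenchymal count divided by normalised epithelial count so high means epithelial killing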); details: imaging cell counts, at 1 µM; for red/green cell ratio (normalised): actives lie on both sides, counts scaled to control wells, 1 = unselective
[12] = survival rescue of mitochondrial mutant cells in low glucose, primary screen, MELAS cybrids, Rieske KO mouse fibroblasts, CellTiter-Glo (AID 1508586;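 active means mean z-score across replicates of 1.96 or higher in either the MELAS or the Rieske mutant cell line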;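 further: z relative to plate mean and SD of compound and empty wells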)
[13] = biological target: NAD(+) hydrolase SARM1 (Homo sapiens) (UniProt Q6SZW1); test: SARM1 TIR NADase inhibitors, cell lysate, NAD-Glo luminescence (AID 1508614;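 active means compound whose remaining NAD level is above about 45 nM, limit read from the data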); details: SAM-TIR HEK293T lysate NADase, at 1 µM, stronger effect = higher value
[14] = biological target: Mitogen-activated protein kinase 7 (Homo sapiens) (UniProt Q13164); test: ERK5 transactivation activators in reporter cells, primary screen, cell-based, HTS (AID 1508626;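 active means luciferase signal above three times the same-plate solvent-only control wells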;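 further: luciferase driven by Gal4-ERK5 fusion binding five Gal4 sites before minimal TATA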); details: HeLa Gal4-ERK5 transactivation, 18 h, at 5 µM, stronger effect = higher value
F380Y = test: modulators of BK channel variants, profiling panel, selectivity assay, cell-based, U2OS BacMam, thallium flux, beta subunits (AID 1259406); details: at 30 µM;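 further: initial slope of Thallos dye fluorescence rise after thallium is added; log ratio against the mean of 0.3% DMSO vehicle wells on the same plate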
F380Y/beta1 = test: as above; details: at 30 µM
F380Y/beta2Delta = test: as above; details: at 30 µM
[15] = sensitizers of A549 cells to miR-34 induction, primary screen, imaging, A549 dox-inducible miR-34, nuclei and caspase counts (AID 1347080;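 active means compounds whose cell count with miR-34 switched on is under 0.7 times the count with it off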); details: A549 miR-34 inducible, Hoechst nuclei count, 48 h
[16] = measured here: epithelial PC-3E GFP cell survival
[17] = measured here: mesenchymal TEM4-18 mCherry cell survival
[18] = MELAS cybrid survival, CellTiter-Glo 48 h, stronger effect = higher value
[19] = Rieske KO mouse fibroblast survival, CellTiter-Glo 72 h

Sequence of Mitogen-activated protein kinase 7 (Homo sapiens) (Q13164 whole entry, looked up, the tested form may be a part): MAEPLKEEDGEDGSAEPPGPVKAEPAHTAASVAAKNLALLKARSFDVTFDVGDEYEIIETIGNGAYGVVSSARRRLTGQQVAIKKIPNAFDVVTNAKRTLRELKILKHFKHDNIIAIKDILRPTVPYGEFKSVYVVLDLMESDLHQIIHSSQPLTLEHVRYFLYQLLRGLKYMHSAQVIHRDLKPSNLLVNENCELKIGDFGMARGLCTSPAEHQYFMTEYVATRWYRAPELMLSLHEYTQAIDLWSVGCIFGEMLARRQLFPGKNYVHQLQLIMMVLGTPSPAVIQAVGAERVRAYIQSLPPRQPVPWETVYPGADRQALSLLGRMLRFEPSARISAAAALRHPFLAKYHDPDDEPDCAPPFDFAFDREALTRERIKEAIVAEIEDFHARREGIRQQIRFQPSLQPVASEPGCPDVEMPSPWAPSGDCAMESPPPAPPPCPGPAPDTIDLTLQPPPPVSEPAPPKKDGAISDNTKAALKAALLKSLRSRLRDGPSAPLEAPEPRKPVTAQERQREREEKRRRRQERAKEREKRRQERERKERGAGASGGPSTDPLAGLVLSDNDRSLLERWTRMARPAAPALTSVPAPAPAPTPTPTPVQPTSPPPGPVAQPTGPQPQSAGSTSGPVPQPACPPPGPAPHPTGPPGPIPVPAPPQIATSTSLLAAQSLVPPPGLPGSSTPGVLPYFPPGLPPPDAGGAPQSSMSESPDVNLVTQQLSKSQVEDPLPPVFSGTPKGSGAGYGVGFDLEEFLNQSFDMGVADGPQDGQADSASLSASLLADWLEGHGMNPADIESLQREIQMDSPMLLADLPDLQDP
Sequence of NAD(+) hydrolase SARM1 (Homo sapiens) (Q6SZW1 whole entry, looked up, the tested form may be a part): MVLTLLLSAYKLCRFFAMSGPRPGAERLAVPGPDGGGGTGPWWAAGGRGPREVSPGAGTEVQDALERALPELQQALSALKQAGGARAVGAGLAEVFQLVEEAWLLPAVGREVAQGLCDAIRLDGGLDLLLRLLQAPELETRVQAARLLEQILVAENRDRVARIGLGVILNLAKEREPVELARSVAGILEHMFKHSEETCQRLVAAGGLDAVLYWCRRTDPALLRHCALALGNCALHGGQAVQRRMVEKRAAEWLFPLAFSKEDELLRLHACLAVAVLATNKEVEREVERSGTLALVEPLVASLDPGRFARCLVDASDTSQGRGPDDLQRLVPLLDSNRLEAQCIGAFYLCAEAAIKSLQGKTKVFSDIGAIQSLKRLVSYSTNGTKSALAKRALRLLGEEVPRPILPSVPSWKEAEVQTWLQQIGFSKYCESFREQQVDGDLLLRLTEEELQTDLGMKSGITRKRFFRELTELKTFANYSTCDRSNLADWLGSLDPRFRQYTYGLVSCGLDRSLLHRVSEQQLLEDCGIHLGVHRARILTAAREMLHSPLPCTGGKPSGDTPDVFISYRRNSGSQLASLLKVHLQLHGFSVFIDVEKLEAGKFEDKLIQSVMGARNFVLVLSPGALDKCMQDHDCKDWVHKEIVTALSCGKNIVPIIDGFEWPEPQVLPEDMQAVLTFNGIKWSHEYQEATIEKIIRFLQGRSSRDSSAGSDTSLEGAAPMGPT
Sequence of 6-phosphogluconate dehydrogenase, decarboxylating (Homo sapiens) (P52209 whole entry, looked up): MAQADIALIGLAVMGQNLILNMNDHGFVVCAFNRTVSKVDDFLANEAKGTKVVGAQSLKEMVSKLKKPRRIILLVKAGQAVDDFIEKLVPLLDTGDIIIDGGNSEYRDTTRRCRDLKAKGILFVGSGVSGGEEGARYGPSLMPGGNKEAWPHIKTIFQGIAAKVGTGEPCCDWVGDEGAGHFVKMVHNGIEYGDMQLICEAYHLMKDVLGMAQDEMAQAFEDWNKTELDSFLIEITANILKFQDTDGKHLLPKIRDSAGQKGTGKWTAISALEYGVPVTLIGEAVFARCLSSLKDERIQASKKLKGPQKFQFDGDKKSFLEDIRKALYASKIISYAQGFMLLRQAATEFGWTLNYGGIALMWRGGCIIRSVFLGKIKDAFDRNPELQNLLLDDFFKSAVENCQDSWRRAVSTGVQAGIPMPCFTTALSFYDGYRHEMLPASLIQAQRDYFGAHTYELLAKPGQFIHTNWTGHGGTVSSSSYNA

SMILES: CN(C)CCCN1c2ccccc2CCc2ccc(Cl)cc21
- nuclear beta-catenin stimulation ([1]; at 10 µM): 2.9% (inactive)
- nuclear beta-catenin stimulation ([1]; stimulation, at 2 µM): 2.5%
- insulin secretion stimulation [2]: 5.4% (inactive)
- viability decrease [3]: -53% (inactive)
- tube area decrease [4]: 23.1% (inactive)
- GLP1 secretion stimulation [5]: 13.3% (inactive)
- inhibition of viability [6]: 67.4% (active)
- viability decrease (inhibition) [7]: 61.1% (active)
- viability decrease (inhibition) [8]: 61.8% (active)
- inhibition [9]: 13.8% (inactive)
- mean signal [10]: 222 (inactive)
- red/green cell ratio (normalised) [11]: 1.09 (inactive)
- normalised cell number [11, 16]: 0.96
- normalised cell number [11, 17]: 1.05
- z-score [12, 18]: -0.661 (inactive) and 0.117 (inactive)
- z-score [12, 19]: -0.587 and 0.253
- remaining NAD [13]: 10 nM (inactive)
- luciferase signal [14]: 32 AU (inactive)
- log fold change Tl+ flux (F380Y): -0.0375 (inactive)
- log fold change Tl+ flux (F380Y/beta1): -0.109 (inactive)
- log fold change Tl+ flux (F380Y/beta2Delta): -0.0656 (inactive)

SMILES: CCCCCN=C(N)N/N=C/c1c[nH]c2ccc(OC)cc12
- nuclear beta-catenin stimulation ([1]; at 10 µM): -2.1% (inactive)
- nuclear beta-catenin stimulation ([1]; stimulation, at 2 µM): 5.8%
- insulin secretion stimulation [2]: 57.5% (active)
- viability decrease [3]: 118% (active)
- tube area decrease [4]: 111% (active)
- GLP1 secretion stimulation [5]: 53.2% (active)
- inhibition of viability [6]: 125% (active)
- viability decrease (inhibition) [7]: 159% (active)
- viability decrease (inhibition) [8]: 102% (active)
- inhibition [9]: -7.67% (inactive)
- mean signal [10]: 250 (inactive)
- red/green cell ratio (normalised) [11]: 1.12 (inactive)
- normalised cell number [11, 16]: 0.96
- normalised cell number [11, 17]: 1.08
- z-score [12, 18]: 0.364 (inactive)
- z-score [12, 19]: 1.74
- remaining NAD [13]: 10 nM (inactive)
- luciferase signal [14]: 68 AU (inactive)

SMILES: CC[C@H]1CN2CCc3cc(OC)c(OC)cc3[C@@H]2C[C@@H]1C[C@H]1NCCc2cc(OC)c(OC)cc21
- nuclear beta-catenin stimulation ([1]; at 10 µM): 12.4% (inactive)
- nuclear beta-catenin stimulation ([1]; stimulation, at 2 µM): 9.1%
- insulin secretion stimulation [2]: 13.4% (inactive)
- viability decrease [3]: 82.1% (active)
- tube area decrease [4]: 110% (active)
- GLP1 secretion stimulation [5]: 2.4% (inactive)
- inhibition of viability [6]: 84.8% (active)
- viability decrease (inhibition) [7]: 115% (active)
- viability decrease (inhibition) [8]: 97% (active)
- inhibition [9]: 6.15% (inactive)
- fold change ([15]; stronger effect = lower value, cell number ratio, induced over uninduced): 1.04 (inactive) and 0.853 (inactive)
- fold change ([15]; measured here: relative caspase fold change +Dox/-Dox): 1.32 and 1.38
- cell count ([15]; measured here: total cells with miR-34 induction, stronger effect = lower value): 1340 and 1650
- cell count ([15]; measured here: total cells without miR-34 induction): 1300 and 1930
- remaining NAD [13]: 10 nM (inactive)
- luciferase signal [14]: 24 AU (inactive)

SMILES: Cc1coc2ccccc2c1=O
- nuclear beta-catenin stimulation ([1]; at 10 µM): 1.5% (inactive)
- nuclear beta-catenin stimulation ([1]; stimulation, at 2 µM): 2.3%
- insulin secretion stimulation [2]: -2.4% (inactive)
- viability decrease [3]: 2.8% (inactive)
- tube area decrease [4]: 13.7% (inactive)
- GLP1 secretion stimulation [5]: 3.1% (inactive)
- inhibition of viability [6]: -12.2% (inactive)
- viability decrease (inhibition) [7]: 24.7% (inactive)
- viability decrease (inhibition) [8]: -7.5% (inactive)
- inhibition [9]: 1.24% (inactive)

SMILES: CC[C@H](C)C(=O)O[C@H]1C[C@@H](C)C=C2C=C[C@H](C)[C@H](CC[C@@H]3C[C@@H](O)CC(=O)O3)[C@H]21
- nuclear beta-catenin stimulation ([1]; at 10 µM): 13.1% (inactive)
- nuclear beta-catenin stimulation ([1]; stimulation, at 2 µM): 4.2%
- insulin secretion stimulation [2]: 6.6% (inactive)
- viability decrease [3]: 69.3% (active)
- tube area decrease [4]: 95.5% (active)
- GLP1 secretion stimulation [5]: 25% (active)
- inhibition of viability [6]: 56.9% (active)
- viability decrease (inhibition) [7]: 87% (active)
- viability decrease (inhibition) [8]: 36.2% (inactive)
- inhibition [9]: -1.21% (inactive)
- mean signal [10]: 253 (inactive)
- red/green cell ratio (normalised) [11]: 0.98 (inactive)
- normalised cell number [11, 16]: 1.39
- normalised cell number [11, 17]: 1.37
- z-score [12, 18]: -0.236 and -1.19 (inactive)
- z-score [12, 19]: 2.23 and -0.0427
- remaining NAD [13]: 10 nM (inactive)
- luciferase signal [14]: 60 AU (inactive)
- log fold change Tl+ flux (F380Y): 0.184 (active)
- log fold change Tl+ flux (F380Y/beta1): 0.00194 (inactive)
- log fold change Tl+ flux (F380Y/beta2Delta): 0.0899 (active)

SMILES: CCC(C(=O)O)c1ccc(N2Cc3ccccc3C2=O)cc1 (configuration not stated)
- nuclear beta-catenin stimulation ([1]; at 10 µM): 0.8% (inactive)
- nuclear beta-catenin stimulation ([1]; stimulation, at 2 µM): -0.1%
- insulin secretion stimulation [2]: 1.25% (inactive)
- viability decrease [3]: 15.4% (inactive)
- tube area decrease [4]: -24.8% (inactive)
- GLP1 secretion stimulation [5]: 1% (inactive)
- inhibition of viability [6]: -4.3% (inactive)
- viability decrease (inhibition) [7]: -8.7% (inactive)
- viability decrease (inhibition) [8]: -10% (inactive)

SMILES: CC1=C(CC(=O)O)c2cc(F)ccc2/C1=C\c1ccc(S(C)=O)cc1 (configuration not stated)
- nuclear beta-catenin stimulation ([1]; at 10 µM): -1.5% (inactive)
- nuclear beta-catenin stimulation ([1]; stimulation, at 2 µM): 0.2%
- insulin secretion stimulation [2]: 0.2% (inactive)
- viability decrease [3]: -51.5% (inactive)
- tube area decrease [4]: 15.7% (inactive)
- GLP1 secretion stimulation [5]: -1.1% (inactive)
- inhibition of viability [6]: -9.1% (inactive)
- viability decrease (inhibition) [7]: 15% (inactive)
- viability decrease (inhibition) [8]: -23.3% (inactive)
- inhibition [9]: 2.79% (inactive)
- mean signal [10]: 230 (inactive)
- red/green cell ratio (normalised) [11]: 1.2 (inactive)
- normalised cell number [11, 16]: 0.35
- normalised cell number [11, 17]: 0.43
- z-score [12, 18]: -0.637 (inactive)
- z-score [12, 19]: 0.215
- remaining NAD [13]: 10 nM (inactive)
- luciferase signal [14]: 56 AU (inactive)
- log fold change Tl+ flux (F380Y): 0.0356 (inactive)
- log fold change Tl+ flux (F380Y/beta1): 0.0787 (inactive)
- log fold change Tl+ flux (F380Y/beta2Delta): 0.0561 (inactive)

SMILES: Cc1noc(NS(=O)(=O)c2ccc(N)cc2)c1C
- nuclear beta-catenin stimulation ([1]; at 10 µM): 0.8% (inactive)
- nuclear beta-catenin stimulation ([1]; stimulation, at 2 µM): 0.7%
- insulin secretion stimulation [2]: -1.5% (inactive)
- viability decrease [3]: -14.5% (inactive)
- tube area decrease [4]: 8.7% (inactive)
- GLP1 secretion stimulation [5]: 0.1% (inactive)
- inhibition of viability [6]: 0.13% (inactive)
- viability decrease (inhibition) [7]: -27% (inactive)
- viability decrease (inhibition) [8]: -5.7% (inactive)
- inhibition [9]: -15.2% (inactive)
- mean signal [10]: 256 (inactive)
- red/green cell ratio (normalised) [11]: 1.68 (inactive)
- normalised cell number [11, 16]: 0.73
- normalised cell number [11, 17]: 1.22
- z-score [12, 18]: -0.0643 (inactive) and 0.19 (inactive)
- z-score [12, 19]: -0.11 and -0.107
- remaining NAD [13]: 10 nM (inactive)
- luciferase signal [14]: 100 AU (inactive)
- log fold change Tl+ flux (F380Y): 0.00425 (inactive)
- log fold change Tl+ flux (F380Y/beta1): -0.0556 (inactive)
- log fold change Tl+ flux (F380Y/beta2Delta): 0.028 (inactive)

SMILES: CCC(C)(C)C(=O)O[C@H]1C[C@@H](C)C=C2C=C[C@H](C)[C@H](CC[C@@H]3C[C@@H](O)CC(=O)O3)[C@H]21
- nuclear beta-catenin stimulation ([1]; at 10 µM): 15.9% (inactive)
- nuclear beta-catenin stimulation ([1]; stimulation, at 2 µM): 7.6%
- insulin secretion stimulation [2]: 13.1% (inactive)
- viability decrease [3]: 95.1% (active)
- tube area decrease [4]: 91% (active)
- GLP1 secretion stimulation [5]: 28% (active)
- inhibition of viability [6]: 86% (active)
- viability decrease (inhibition) [7]: 119% (active)
- viability decrease (inhibition) [8]: 77.8% (active)
- inhibition [9]: 2.59% (inactive)
- mean signal [10]: 230 (inactive)
- red/green cell ratio (normalised) [11]: 0.86 (inactive)
- normalised cell number [11, 16]: 0.75
- normalised cell number [11, 17]: 0.65
- z-score [12, 18]: -2.63 (inactive) and -1.16 (inactive)
- z-score [12, 19]: -0.283 and -0.755
- remaining NAD [13]: 10 nM (inactive)
- luciferase signal [14]: 220 AU (inactive)
- log fold change Tl+ flux (F380Y): 0.085 (inactive)
- log fold change Tl+ flux (F380Y/beta1): 0.0381 (inactive)
- log fold change Tl+ flux (F380Y/beta2Delta): 0.0908 (active)

SMILES: CC(C)(C)c1ccc2c(S(=O)(=O)O)c(C(C)(C)C)ccc2c1
- nuclear beta-catenin stimulation ([1]; at 10 µM): -2.9% (inactive)
- nuclear beta-catenin stimulation ([1]; stimulation, at 2 µM): -1.4%
- insulin secretion stimulation [2]: 0.3% (inactive)
- viability decrease [3]: -22% (inactive)
- tube area decrease [4]: -2.7% (inactive)
- GLP1 secretion stimulation [5]: 1% (inactive)
- inhibition of viability [6]: -18.9% (inactive)
- viability decrease (inhibition) [7]: 9% (inactive)
- viability decrease (inhibition) [8]: -14.4% (inactive)
